Reference: PubChem BioAssay (NCI)
About 79,000 compounds went through this panel and 15% of them were active in at least one assay; those are over-represented in the sample as a whole. Values without a mark were called inactive. Active and inactive are the calls of the source. Cut-off read from the data, not from the text of the source: active = growth inhibition above about 70%; inactive = the rest.

Assay: NCI Yeast Anticancer Drug Screen. Data for the mlh1 rad18 strain (AID 175)
Conditions: S. cerevisiae mlh1 rad18 strain growth inhibition; at 50.0 µM; stronger effect = higher value
Experimental: Growth inhibition of yeast strains with defined genetic alterations is measured as a screen for potential anti-cancer activity. Selected strains with alterations in DNA damage repair or cell cycle control were exposed to compounds and growth inhibition was measured relative to vehicle treated controls. The strain used in this assay is mlh1 rad18
For `O=C(O)/C(=C\c1ccncc1)c1cccc2ccccc12`, the growth inhibition was -9.65%. Compound `CCn1c(C)nc([N+](=O)[O-])c1Sc1ncc[nH]1` has a growth inhibition of -3.35%. With `CCOC(=O)C1=C(C)NC(C)=C(C(=O)OCC)C1` the growth inhibition was 13.5%. `CC1(C)CC2(CC3(C1)SCCS3)SCCS2` gave a growth inhibition of 1.35%. `COc1cc(O)c(O)cc1C(C)(C)C` showed a growth inhibition of -1.25%. `Cc1c(O)nc(N)[nH]c1=O` gave a growth inhibition of -7.2%. For `O=C1CC2(CCCC2)C(=O)N1c1cccc([N+](=O)[O-])c1`, the growth inhibition was -4.85%. With `O=C(O)C#Cc1ccccc1[N+](=O)[O-]` the growth inhibition was 9.35%. `CCC(=O)C1CCCCN1` (stereo not given) gave a growth inhibition of 3%. For `CN1CC(CN2CCCCCC2)C(O)C(c2ccccc2)C1` (stereo not given), the growth inhibition was 27.6%. `CCCCCCCC/C=C/CCCCCCCC(=O)NN(C)C` gave a growth inhibition of -11.3%. `Cc1ccc(OC(=O)c2cc([N+](=O)[O-])cc([N+](=O)[O-])c2)cc1` gave a growth inhibition of -0.7%. In the case of `c1ccc2c(CCNC3=NCCO3)cccc2c1`, the growth inhibition is reported as 1.45%. With `Cc1cc2ccccc2c2cc3ccccc3cc12` the growth inhibition was 7.75%. `COC(=O)CCC(=O)O` gave a growth inhibition of 43.4%. `O=C(/C=C/c1cccs1)c1ccc(C(=O)/C=C/c2cccs2)cc1` showed a growth inhibition of -31.9%. With `COc1ccc2[nH]cc(CN3CCC(CO)(c4ccccc4)CC3)c2c1` the growth inhibition was 3.55%. `Cc1ccccc1C=O` showed a growth inhibition of -0.85%. Compound `COC(=O)/C(N=Nc1cccc(C)c1)=C(\C)O` has a growth inhibition of -2.7%. With `Cc1cc(OC(=O)Nc2cccc(Cl)c2C)ccc1[N+](=O)[O-]` the growth inhibition was 1.7%. `O=C(CC(C(=O)c1ccsc1)c1cccs1)c1cccs1` (stereo not given) gave a growth inhibition of 33.8%. In the case of `CCOC(=O)c1c(C)[nH]c(C2=NCCC2)c1C`, the growth inhibition is reported as -5.95%. In the case of `CC(=O)c1cccc2cc(CC(=O)c3ccccc3)c(=O)oc12`, the growth inhibition is reported as 1.35%. `O=C(O)C1Cc2c([nH]c3ccccc23)C(c2cccs2)N1` (stereo not given) showed a growth inhibition of 14.3%. In the case of `O=C1/C(=C/c2ccc3c(c2)OCO3)CC/C1=C\c1ccc2c(c1)OCO2`, the growth inhibition is reported as -26.9%. Work on `Oc1cc2c(c3c(O)c4ccccc4c(O)c13)=NC1CCCCC1N=2` (stereo not given) yielded a growth inhibition of 40%. `CNCC1OC(OC)C2OC(C)(C)OC12` (stereo not given) showed a growth inhibition of 5.05%. In the case of `COC(=O)C(=O)C(C(=O)C(=O)Nc1cc(C)ccc1C)c1nc2ccccc2[nH]c1=O` (stereo not given), the growth inhibition is reported as 9.4%. `COC(=O)CCCCCNC(=O)NCCCCCC(=O)OC` showed a growth inhibition of 19.1%. For `O=C1C=C(NCCCCC2CCCCC2)c2ccccc2C1=O`, the growth inhibition was -4.6%. For `O=C1c2ccccc2C(=O)C2C1C1C(=O)c3ccccc3C(=O)C21` (stereo not given), the growth inhibition was 24.6%. In the case of `CC(C)C(O)(c1ccccc1)C(O)(c1ccccc1)C(C)C` (stereo not given), the growth inhibition is reported as 99.5% (active). `C=C[Si](Cl)(Cl)c1ccccc1` gave a growth inhibition of 11.2%. Compound `C#CC(O)C(CC)CCCC` (stereo not given) has a growth inhibition of 13.8%. With `COc1cc([C@@H]2c3cc4c(cc3[C@H](OC3OC5COC(C(C)C)OC5C(O)C3O)C3COC(=O)[C@@H]32)OCO4)cc(OC)c1OC` (stereo not given in full) the growth inhibition was -41.8%. Compound `CC1(C)CC(C2=NCCO2)CC(C)(C)N1` has a growth inhibition of -31.1%. `Fc1ccc(NC(=S)Nc2ccc(F)cc2)cc1` gave a growth inhibition of 3.4%. In the case of `Cc1cc(O)c(/C=N/C(=S)NCCc2ccccc2)c(=O)o1`, the growth inhibition is reported as -20.6%. `O=C(O)c1cccc(Br)c1` showed a growth inhibition of -5.5%. `CN(NC(=O)c1ccccc1)C(=O)c1ccccc1` gave a growth inhibition of 3.75%.
